# Sampled rows, rich in hits. Any-hit rate of the full collection: about 4.7%.
# TRHR PAM – allosteric enhancers of human TRH receptor; TRHR cells, fluo-8 calcium fluorescence, EC20 TRH enhancement; hit rate 0.66% among 360,000; P34981; AID 493056; enhancement, % at 2 µM; in the data active means enhancement above about 30%; further: 0% is about no effect
#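 TRHR-expressing cells loaded with fluo-8 calcium dye were read kinetically (ex 480/em 530) during compound addition, then stimulated with an EC20 of TRH (10 nM final). Enhancement of the Gq-mediated intracellular calcium response was scored.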
# TRHR agonist – activates the human TRH receptor; activation, % at 2 µM; P34981; TRHR cells, calcium flux fluo-8, FDSS agonist mode; hit rate 0.18% among 360,000; further: 0% is about no effect
#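 TRHR-expressing cells loaded with fluo-8 calcium dye; 23 nL library compound pin-transferred, kinetic FDSS fluorescence (Ex 480/Em 530) recorded about 180 s for agonist-induced calcium release, before a 10 nM TRH EC20 addition for potentiator mode.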
# D1 antag – antagonists of human D1 dopamine receptor; HEK293 TREx D1 cells, calcium flux, dopamine EC80; stronger effect = lower value; activity change, negative = inhibition, % at 10 µM; hit rate 3.2% among 360,000; AID 504652; in the data active means activity change below about -30%; further: on the % scale 0 is the no-effect control and ±100 the full control effect
# Target sequence (P21728 whole entry, looked up): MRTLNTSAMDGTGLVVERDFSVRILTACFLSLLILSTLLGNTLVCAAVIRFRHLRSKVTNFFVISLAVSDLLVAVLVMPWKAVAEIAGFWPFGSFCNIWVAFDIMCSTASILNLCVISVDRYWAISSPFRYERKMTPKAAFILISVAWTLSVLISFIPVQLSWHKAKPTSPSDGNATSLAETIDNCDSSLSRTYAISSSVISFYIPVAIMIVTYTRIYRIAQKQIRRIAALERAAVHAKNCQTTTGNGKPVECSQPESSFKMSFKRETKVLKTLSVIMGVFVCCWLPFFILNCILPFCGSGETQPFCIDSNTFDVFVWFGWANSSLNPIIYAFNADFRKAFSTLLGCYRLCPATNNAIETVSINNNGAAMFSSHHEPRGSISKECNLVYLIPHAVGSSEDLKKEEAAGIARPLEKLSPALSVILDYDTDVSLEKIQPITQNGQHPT
#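 Tetracycline-induced HEK293 Trex D1 cells, force-coupled to calcium, dye-loaded; compounds added and read 180 s, then EC80 dopamine added and calcium flux tracked kinetically another 180 s.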
# D1 agonist – activates the human D1 dopamine receptor. AID 504660. P21728. HEK293 T-REx D1 cells, calcium flux, agonist mode. activation, % at 2 µM. hit rate 1% among 360,000; further: 0% is about no effect
#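 Agonism was scored from calcium flux recorded over 180 s (1 read/s) after pintool compound addition, following a 10-cycle baseline. Cells were inducible force-coupled HEK293 TREx D1, plated overnight at 30 C and loaded with no-wash calcium dye.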
# D1 PAM – potentiators of human D1 dopamine receptor; P21728; HEK293 TREx D1 cells, calcium flux, dopamine EC20 potentiation; potentiation, % at 10 µM; hit rate 0.036% among 360,000; AID 504651; in the data active means potentiation above about 30%; further: 0% is about no effect
# * hit, by the source's call; x = no result shown; ! = a repeat was not active. Unless noted, no stated cut-off is given here; in the data, active means activation above about 30%; inactive means the rest.
SMILES,TRHR PAM,TRHR agonist,D1 antag,D1 agonist,D1 PAM
CCc1ccc(C(=O)c2cn(CC(=O)Nc3ccc4c(c3)OCO4)c3cc(OC)c(OC)cc3c2=O)cc1,-6.3,1.9,-7.6,6.0,-3.8
N#CC(c1ccc(Cl)cc1)c1ccc2c(C(F)(F)F)cc(C(F)(F)F)nc2n1 (stereo not given),6.1,-0.4,11.1,4.0,31.6*
COc1ccc(C2CC(=O)c3cc(-c4nc(-c5ccc(Cl)cc5)cs4)c(=O)[nH]c3C2)cc1OC (stereo not given),11.0,1.6,-8.9,1.5,1.1
CCOC(=O)c1cc2n(c1/N=C/N(C)C)-c1ccccc1C2=O,-2.3,84.5*,-9.7,90.2*,-4.6
CC(=O)c1c(C)[nH]c(C(=O)Nc2ccccc2Cl)c1C,9.8,-0.9,-0.9,1.3,-6.8
Cc1cc(OC(=O)c2cc(-c3ccc4c(c3)OCCO4)on2)ccc1Cl,-0.2,1.0,-35.7*,10.8,-2.1
Cc1cccc(NC(=O)CN(CC2CCCO2)C(=O)c2oc3ccccc3c2C)c1C (stereo not given),6.3,-0.3,11.3,29.0,x
COc1ccc(CNC(=O)Cn2c(=O)oc3cc(S(=O)(=O)N4CCCC4)ccc32)cc1,-4.4,-0.5,-41.0*!,11.0,-0.9
CC(C)c1ccc(NC(=S)NC2CCN(Cc3ccccc3)CC2)cc1,1.3,0.9,-27.0,36.4*,-7.0
O=S(=O)(Nc1ncn[nH]1)c1ccc2ccccc2c1,4.8,0.5,10.2,1.9,-3.4
CSc1ccc(NC(=O)C2CCN(c3ncccn3)CC2)cc1,-4.4,-1.9,-2.3,0.8,-0.4
O=C1NC(c2cccc(Cl)c2)Oc2ccccc21 (stereo not given),31.9*,-0.1,-9.0,0.2,-11.4
CCCCCCC(=O)Nc1cc2nc3c(nc2cc1C)c(=O)n(C)c(=O)n3C,9.7,-1.0,-8.3,0.0,0.1
O=C(CCn1c(=O)c2cccn2c2ccc(F)cc21)NCc1cccc(F)c1,-5.4,0.4,-14.3,0.5,24.9
COc1ccc(C(C(=O)NC2CCCC2)N(CCO)C(=O)Cn2nnc(-c3ccc(C)o3)n2)cc1OC (stereo not given),-10.1,-0.1,3.4,2.8,4.0
CC1(C)C2([N+](=O)[O-])CN3CC1([N+](=O)[O-])CN(C2)C3C(O)C(O)C(O)CO (stereo not given),31.2*,0.5,7.7,1.7,-3.1
CC(C)N(Cc1nccn1C)C(=O)c1cc(COc2ccc3ncccc3c2)on1,0.5,-0.6,-6.7,7.8,0.8
Cc1noc(C)c1C(=O)Nc1ccc(-c2nnc3n2CCCCC3)cc1,9.1,-0.7,9.9,2.2,5.2
CCOc1ccc(C(=O)Nc2cccc3ncccc23)cc1Cl,-9.0,0.0,-30.1*,4.7,-6.5
Cc1ccc(-c2noc(CN(C(=O)c3cccs3)C(C)C)n2)cc1,6.7,-0.2,-30.5*,2.7,-0.4
O=C(COC(=O)/C=C/c1ccc(C(F)(F)F)cc1)NC1CCCC1,-4.6,0.1,-49.1*,5.4,-7.6
CC(=O)c1ccc(OCc2cc(C(=O)N3CCCCC3c3cccnc3)no2)cc1 (stereo not given),-3.0,0.5,-33.4*,19.7,-6.4
O=C(Nc1cccc(C(=O)N2CCCc3ccccc32)c1)c1ccccc1,-4.6,-0.6,-36.9*,0.8,-8.1
CN1CCC(N(C)S(=O)(=O)c2ccc(Cl)cc2)CC1,34.5*,0.4,21.0,0.0,-0.8
CC1CCc2c(cc(-c3ccccc3)n2-c2ccc(C(=O)NC(C)C)cc2)C1 (stereo not given),2.1,0.7,-39.4*,7.0,-5.0
SMILES,TRHR PAM,TRHR agonist,D1 antag,D1 agonist,D1 PAM
COC(=O)c1ccc(NC(=O)CN2C(=O)c3cccc4cccc2c34)cc1,10.8,-0.5,0.6,0.3,-3.6
Cc1ccccc1OCc1nc2ccccc2c(=O)n1/N=C/c1cccc([N+](=O)[O-])c1,8.3,0.1,-32.0*,3.0,-4.0
O=c1[nH]c2ccc(NCc3ccc(-c4ccc(Br)cc4)o3)cc2[nH]1,3.3,-0.3,-7.1,-0.3,-1.6
CC1CN(C(=O)c2cccc(S(=O)(=O)N3CCN(c4ccccc4)CC3)c2)CC(C)O1 (stereo not given),-2.0,-0.3,-25.2,10.0,x
CC(C)(C)OC(=O)N[C@@H](Cc1ccccc1)c1nnc(S(=O)(=O)Cc2ccccc2)o1,-12.3,2.8,-47.5*,5.3,-11.7
Cc1ccc(-n2c(=O)c3sc4ccccc4c3n(CC(=O)NC3CCCC3)c2=O)cc1C,-6.6,0.8,-44.7*,3.0,0.5
CN(C)CCCN(C(=O)c1ccc(S(=O)(=O)N2CCCCC2)cc1)c1nc2cc3c(cc2s1)OCO3,1.3,2.6,-3.6,33.4*,1.2
Cc1c(N/C(=N/S(=O)(=O)c2ccc(Cl)cc2)c2ccccc2)c(=O)n(-c2ccccc2)n1C,-24.0,0.4,-62.5*,2.2,-1.8

# Screening results deposited in PubChem BioAssay by National Center for Advancing Translational Sciences (NCATS).
